# Experimental data as given in the OligoGym collection.
# Target: PTBP2
# Assay: pooled miR-30 sensor sort-seq; sequence = guide strand
# Conditions: shRNA
# Also: reference of the scale not given here.
row,Sequence,sensor-assay potency score (higher = more potent)
1,TGAACTAGCTAGACCAGTCTGC,0.184
2,TTATCTTCAATACAGCACCAAA,-1.15
3,TTGCTAACCAACAGGACTGTAT,-0.182
4,TAGCTGTACAGTCTGATGTTTA,-0.892
5,TAGTTCGTCAGATCCTCTCTTC,0.267
6,TTGGCTGTAACTACCATGCTGC,-0.376
7,TTTAATGTATTATCTGTCTTTA,-0.808
8,TTAAAGTCAGATCTATTCCTAA,0.0356
9,TTTAGTTCTTTGTGATTCGAGT,-0.551
10,TTAACCATAGTAATAGCTGCTT,0.167
11,TTCATTTAAATTGCTAACCAAC,-1.15

# Target: PTGDR
# Assay: as above
# Conditions: shRNA
row,Sequence,sensor-assay potency score (higher = more potent)
1,TATCCTAACACACCTCTCCAAA,-1.13
2,TACTGTTAAATCATACTCCTTG,0.542
3,ATTAACTGGACAATTATCCTAA,0.137
4,TGTACTTACACATTGAAGGTAC,0.268
5,TCTGCTTCTTCAGAGGTCCTGT,0.273
6,TTGATTCCTACTGACACCCTTG,0.657
7,TTAGTGGAATTGCTGCACCGGC,-1.14
8,TAAATTTCAAAAACAACTGTAT,-0.297
9,TACAGTGAGTCACACACTGGTT,-0.86
10,TTTAAGACTTTTAACACTGGTT,-0.351
11,TTTTTATGAATGTCCATCGTAT,-0.379
12,TAGGCAGCCAGCACCACCGGGC,-0.802

# Target: PTGDS
# Assay: as above
# Conditions: shRNA
row,Sequence,sensor-assay potency score (higher = more potent)
1,TTTTTCCTGAGGAAGGTGGAGG,-1
2,TTGCACATGGACAACGCCGCCT,-0.424
3,TAGTCGGTCTCCACCACTGACA,-1.34
4,AAGACAATGGTATCCTCTGTGA,-0.868
5,TACTGGTCGTAGTCGGTCTCCA,-0.484
6,TTATTGTGCAGGATGAAGCCTG,-0.188
7,TTGGGCTGCACGGAGACCTGGG,-0.764
8,TCCGGTAGCTGTAGGAGCCGAG,-0.81
9,TGAATTTCTCCTTTAACTCAGC,-0.751
10,TTCTCCTTTAACTCAGCCCTGG,-0.867
11,TTTCTCCTTTAACTCAGCCCTG,-1.14

# Target: PTGFRN
# Assay: as above
# Conditions: shRNA
row,Sequence,sensor-assay potency score (higher = more potent)
1,TTTGCTAACATCCCGAACCAGT,-0.807
2,TTTTCTTTGCTAACATCCCGAA,-0.589
3,TAAAACAACGCCATCCACCCGT,-0.0584
4,TTAACCATTAAAAAGCTGCAGT,-0.442
5,TTTCTTTGCTAACATCCCGAAC,-1.24
